In PubChem BioAssay:
Activity calls are given as the source filed them. Unless noted, how the calls were made is not given here.

How the values were obtained:
[1] = tested on: Wnt5a (protein binding on small-molecule microarray); assay: small molecules binding Wnt5a protein – biophysical, small-molecule microarray, 635/667 nm fluorescence, primary screen (AID 1142); settings: 635 nm fluorescence, higher = more signal;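 further: fluorescence read at 667 nm with signal to noise per printed feature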
[2] = ATP-based viability of Huh7 replicon cells – cell-based, CellTiter-Glo luminescence, basal, 48 h, cytotoxicity control for HCV replication inhibitor project, primary screen (AID 1143); settings: higher = more signal, called active from +8 up or from −8 down;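 further: Huh7 hepatoma cells carrying a hepatitis C replication reporter with no stimulus; test concentration not given here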
[3] = Pseudomonas biofilm growth suppression – PAO1 strain, BacTiter-Glo luminescence, LB-PBS, primary screen (AID 1144); settings: P. aeruginosa PAO1 biofilm, 12 h, higher = more signal
[4] = basal CRE-LacZ reporter activity in PC12 – cell-based, unstimulated, primary screen (AID 1145); settings: no forskolin, luminescence, 4.5 h, higher = more signal, called active from +8 up or from −8 down
[5] = forskolin-driven CRE-LacZ activity in PC12 – cell-based, CRE-LacZ reporter, forskolin-stimulated, primary screen (AID 1146); settings: luminescence, 4.5 h, higher = more signal, called active from +8 up or from −8 down;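 further: PC12 cells with 6xCRE LacZ reporter stimulated by forskolin 10 µM; beta-galactosidase reporter signal reflecting CREB driven transcription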
[6] = molecular target: Streptavidin (Streptomyces avidinii) (UniProt P22629); assay: compounds binding control protein streptavidin – biophysical, small-molecule microarray, 635/667 nm fluorescence, artefact control for SMM compound annotation, primary screen (AID 1147); settings: higher = more signal;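 further: signal reflects streptavidin binding to arrayed compounds as a control protein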
Chain of Streptavidin (Streptomyces avidinii) (P22629 whole entry, looked up): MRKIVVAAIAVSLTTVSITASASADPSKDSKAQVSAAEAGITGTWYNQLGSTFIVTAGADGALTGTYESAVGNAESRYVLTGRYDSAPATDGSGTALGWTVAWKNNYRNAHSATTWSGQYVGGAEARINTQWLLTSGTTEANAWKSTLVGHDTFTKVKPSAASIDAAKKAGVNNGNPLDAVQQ

[7] = probe aInhba binding on compound microarray – biochemical, small-molecule microarray, 635/667 nm fluorescence, primary screen (AID 1148); settings: higher = more signal;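 further: score merges 667nm spot fluorescence with signal-to-noise for antibody binding to printed compounds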
[8] = molecular target: Torsin-1A (Homo sapiens) (UniProt O14656); assay: TOR1A wild-type binding on microarray – cell lysate, small-molecule microarray, lysate, 635/667 nm, primary screen (AID 1149); settings: COS7 hTOR1A-WT lysate, 635 nm fluorescence, higher = more signal
Chain of Torsin-1A (Homo sapiens) (O14656 whole entry, looked up): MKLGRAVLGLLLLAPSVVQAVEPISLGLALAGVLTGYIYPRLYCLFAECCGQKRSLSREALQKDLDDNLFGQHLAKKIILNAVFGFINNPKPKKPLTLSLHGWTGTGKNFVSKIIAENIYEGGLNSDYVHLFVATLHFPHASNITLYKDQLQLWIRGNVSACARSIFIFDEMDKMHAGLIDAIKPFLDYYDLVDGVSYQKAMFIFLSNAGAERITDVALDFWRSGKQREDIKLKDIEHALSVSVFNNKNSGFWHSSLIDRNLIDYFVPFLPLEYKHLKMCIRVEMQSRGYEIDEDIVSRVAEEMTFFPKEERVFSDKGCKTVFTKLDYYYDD

[9] = molecular target: Torsin-1A (Homo sapiens) (UniProt O14656); assay: torsin A mutant lysate binding on microarrays – cell lysate, small-molecule microarray, COS7 lysate, 635/667 nm fluorescence, primary screen (AID 1150); settings: COS7 hTOR1A mutant lysate, 635 nm fluorescence, higher = more signal;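 further: score pools 667 nm emission and signal to noise measuring lysate protein binding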
[10] = tested on: Sonic hedgehog protein (Shh); assay: Sonic hedgehog microarray binding compounds – biochemical, small-molecule microarray, 635/667 nm fluorescence, primary screen (AID 1151); settings: 635 nm fluorescence, higher = more signal;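 further: Shh protein binding to compounds spotted on small-molecule microarray slides; score combines spot fluorescence intensity with signal-to-noise across triplicate slides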

Compound | composite z-score [1] | z-score [2] | z-score [3] | z-score [4] | z-score [5] | composite z-score [6] | composite z-score [7] | composite z-score [8] | composite z-score [9] | composite z-score [10]
CC(C)C[C@H]1NC(=O)CNC(=O)[C@@]23C(=O)N[C@@H](Cc4ccccc4)C2[C@H](C)[C@@]2(C)O[C@H]2C3/C=C/C/C=C\CNC1=O (stereo not given in full) | -0.0443 | 0.0643 (inactive) | -0.0124 (inactive) | 0.483 (inactive) | 0.201 (inactive) | -0.185 | -0.0719 | -0.0633 | 0.129 | 1.93
O=C(NC1CC1)[C@@H]1c2ccccc2C(=O)N(C2CCCCC2)[C@H]1c1ccc(CO)cc1 | 0.0033 | -1.49 (inactive) | 0.446 (inactive) | -0.0259 (inactive) | -0.592 (inactive) | -0.104 | -0.221 | -0.164 | 0.324 | -0.118
C=C(CCCC)C(=O)CC[C@@H](OC(C)=O)c1ccc(OCCO)cc1 | 0.791 | -0.742 (inactive) | -1.12 (inactive) | 0.653 (inactive) | -0.101 (inactive) | -0.871 | 0.0154 | 1.34 | 0.084 | 1.52
CCCC1(C(=O)OC)C=C2C(=C(C(C)C)C(=O)C2C)CN1 (stereo not given) | -0.0597 | -0.349 (inactive) | 0.2 (inactive) | 0.786 (inactive) | -0.645 (inactive) | -0.481 | -0.0791 | -0.814 | 0.29 | -0.182
COc1ccc(CCNC(=O)[C@@H]2c3ccccc3C(=O)N(Cc3cc(F)cc(C(F)(F)F)c3)[C@H]2c2ccc(CO)cc2)cc1 | 0.0093 | -0.489 (inactive) | 0.869 (inactive) | 0.585 (inactive) | -1.11 (inactive) | 0.234 | 0.396 | 0.642 | 0.478 | 0.618
Cc1ccc(N2C(=O)c3ccccc3[C@@H](C(=O)NCCN3CCOCC3)[C@@H]2c2ccc(CO)cc2)nc1 | -0.275 | 0.209 (inactive) | -0.479 (inactive) | 0.145 (inactive) | -0.479 (inactive) | -1.42 | 0.0051 | -2.75 | -1.65 | 0.179
O=C1NC(=O)C2C1C=CC(C(O)C(c1ccccc1)c1ccccc1)N2Nc1ccccn1 (stereo not given) | 0.367 | 0.604 (inactive) | -0.725 (inactive) | -0.898 (inactive) | -0.804 (inactive) | -0.0787 | 0.096 | 0.675 | 1.06 | 0.676
